Assay results taken from PubChem BioAssay (NCATS).
Results filed as inconclusive are left out. Entries that show only a call come without a potency. Active and inactive are the calls of the source. The call rests on the fitted dose curve.

Experiment: Cytotoxicity counterscreen for inhibitors of SARS-CoV-2 cell entry (AID 1645845); further: nearly all actives have a fitted effect of over 50% in size
Details: cell viability (SARS-CoV-2 entry assay cells); series mostly up to 57.1 µM
Outline: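 HEK293-ACE2 cells (Expi293F stably expressing human ACE2) seeded overnight, then compound for 1 h plus 48 h at 37C. Viability as ATP content by luminescence; normalized to wells with cells and media-only wells.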
Potency means the concentration at half of the fitted maximal effect.

SMILES | Potency | outcome
COc1ccc(-n2c(SCCCN3C(=O)c4cccc5cccc(c45)C3=O)nnc2-c2ccncc2)cc1 | inactive | 
Cc1ccc(C(=O)Nc2ccc(CN3CCN(C)CC3)c(C(F)(F)F)c2)cc1C#Cc1cnc2[nH]ncc2c1 | 31.6 µM (active) | 
O=C(O)CC(C(=O)O)n1c(O)c(C2=c3cc(Br)ccc3=NC2=O)sc1=S (stereo not given) | inactive | 
Cc1c(F)cc(C(=O)NC2CC2)cc1-c1c(F)cn2c(C(C)(C)C)nnc2c1F | inactive | 
O=C(Cc1cccc(OC(F)(F)F)c1)Nc1ccc(CCCCc2nnc(NC(=O)Cc3ccccn3)s2)nn1 | inactive | 
CNC(=O)[C@H](Cc1c[nH]c2ccccc12)NC(=O)[C@@H](CC(=O)NO)CC(C)C | inactive | 
O=C(C[C@@H]1C/C=C\CCC(=O)O[C@H](c2ccccc2)CNC1=O)NCc1ccc(Cl)cc1 | inactive | 
COCC(=O)NC/C=C/c1ccc2ncnc(Nc3ccc(Oc4ccc(C)nc4)c(C)c3)c2c1 | inactive | 
N#C/C(=C(/N)Sc1ccc(N)cc1)c1ccccc1C(F)(F)F | inactive | 
CN1CCN(CCCNc2ncc(Cl)c(-c3cc4c(C(=O)NC5CC5)cccc4s3)n2)CC1 | inactive | 
C[C@H](NC(=O)/C(C#N)=C/c1cccc(Br)n1)c1ccccc1 | 28.2 µM (active) | 
O=C(C1CC1)N1CC[C@@H](Cc2n[nH]c(=O)n2-c2ccc(-c3ccc4occc4c3)cc2)C1 | 4.47 µM (active) | 
CCC(C)CNCC(=O)N1CCc2sccc2C1c1cccc(C)n1 (stereo not given) | inactive | 
CCOc1cc(C(C)(C)C)ccc1C1=N[C@@](C)(c2ccc(Cl)cc2)[C@@](C)(c2ccc(Cl)cc2)N1C(=O)N1CCN(CC(=O)N2CCOCC2)CC1 | inactive | 
Cc1[nH]cnc1CN1CCN(C(=O)N[C@@H](CC(C)C)C(=O)O)[C@@H](Cc2ccccc2)C1=O | inactive | 
CCCN(CCC)C(=O)C1=Cc2ccc(-c3ccc(C(=O)N4CCCC4)cc3)cc2N=C(N)C1 | inactive | 
COc1cc(N2CCC(N3CCN(C)CC3)CC2)ccc1Nc1ncnc(Nc2ccccc2S(=O)(=O)C(C)C)n1 | inactive | 
CO[C@H]1C[C@@H]2CC[C@@H](C)[C@@](O)(O2)C(=O)C(=O)N2CCCC[C@H]2C(=O)O[C@H]([C@H](C)C[C@@H]2CC[C@@H](OP(C)(C)=O)[C@H](OC)C2)CC(=O)[C@H](C)/C=C(\C)[C@@H](O)[C@@H](OC)C(=O)[C@H](C)C[C@H](C)/C=C/C=C/C=C/1C | inactive | 
N#CCC1(n2cc(-c3ncnc4[nH]ccc34)cn2)CN(C2CCN(C(=O)c3ccnc(C(F)(F)F)c3F)CC2)C1 | inactive | 
O=C(NOCCO)c1ccc2cncn2c1Nc1ccc(I)cc1F | inactive | 

SMILES | Potency | outcome
O=c1[nH]nc2c3c(cccc13)NC(CN1Cc3ccccc3C1)=N2 | inactive | 
C[C@@H]1CCN(C(=O)N2CCCC2)C[C@@H]1N(C)c1ncnc2[nH]ccc12 | inactive | 
CN(C)C(N)=NC(=N)N |  | inactive [setting not given]
CC[C@@H]1[C@H](F)C(=O)N[C@@H]1COc1nccc2cc(C(N)=O)c(OC)cc12 | inactive | 
Nc1ncc(C(=O)NC2CN(C(=O)C3CC3)C2)c2ccc(-c3cccc(F)c3)nc12 | inactive | 
Cn1cc(-c2cnc3ccc4ccc(CS(=O)(=O)NCc5ccccn5)cc4c(=O)c3c2)cn1 | inactive | 
CN(C)Cc1cccc(N=C(c2ccccc2)c2c(O)[nH]c3cc(C(N)=O)ccc23)c1 | inactive | 
C[C@@H]1O[C@@H](O[C@@H]2\C=C/C=C\C=C/C=C\C[C@H](C)OC(=O)/C=C\[C@H]3O[C@@H]3C[C@H](O)C[C@]3(O)C[C@@H](O)[C@@H](C(=O)O)[C@H](C2)O3)[C@H](O)[C@H](N)[C@@H]1O | inactive | 
CNC(=O)c1cc(Oc2ccc3nc(N[C@@H]4CCCC[C@H]4O)sc3c2)ccn1 | inactive | 
NC(=O)c1cnc2[nH]ccc2c1NC1C2CC3C[C@H]1CC(O)(C3)C2 (stereo not given in full) | inactive | 
COc1cc(=C2C=c3ccccc3=N2)[nH]/c1=C/c1[nH]c(C)cc1C | 10 µM (active) | 
CC[C@H]1OC(=O)[C@H](C)C(=O)[C@H](C)[C@@H](O[C@H]2O[C@H](C)C[C@H](N(C)C)[C@H]2O)[C@](C)(OC)C[C@@H](C)C(=O)[C@H](C)[C@H]2N(CCCCn3cnc(-c4cccnc4)c3)C(=O)O[C@]12C | inactive | 
COc1cc(N2CCN(C)CC2)ccc1Nc1ncc2c(n1)N(C)c1ccccc1C(=O)N2 | inactive | 
O=C(NOCCO)c1cc(CN2OCCCC2=O)c(F)c(F)c1Nc1ccc(I)cc1F | inactive | 
Cn1ncnc1[C@H]1c2n[nH]c(=O)c3cc(F)cc(c23)N[C@@H]1c1ccc(F)cc1 | inactive | 
NC1=N[C@@]2(c3cc(NC(=O)c4ccc(F)cn4)ccc3F)COC[C@H]2CS1 | inactive | 
O=C(NO)C1(CS(=O)(=O)c2ccc(Oc3ccc(Cl)cc3)cc2)CCOCC1 | inactive | 
CN[C@@H](C)C(=O)N[C@H](C(=O)N1CCC[C@H]1C(=O)Nc1snnc1-c1ccccc1)C1CCCCC1 | inactive | 
Cc1c(CN2CCN(C(=O)[C@H](C)O)CC2)sc2c(N3CCOCC3)nc(-c3cnc(N)nc3)nc12 | inactive | 
Cc1ccc(NC(=O)Nc2cc(C(F)(F)F)ccc2F)cc1Nc1ccc2c(c1)NC(=O)/C2=C\c1ccc[nH]1 | inactive | 
